# High-throughput results from PubChem.
# Only some compounds are listed: those with a hit (about 8.7% of all), similar ones and a draw of the others.
# VACV mCherry inh = inhibitors of vaccinia virus infection (mCherry reporter signal) | Vaccinia virus mCherry reporter infection, fluorescence | Potency, µM (doses to about 36.5 µM), for inactives: top-dose activity change, negative = inhibition, most hits filed as inhibitors | hit rate 0.63% among 310,000; calls by dose curve; tested in A549 cells; further: nearly all actives have a fitted effect of over 35% in size
# VACV Venus inh = inhibitors of vaccinia virus (Venus reporter); AID 720580; Potency, µM (top dose mostly 36.5 µM), for the others: at the highest dose activity change, negative = inhibition, most hits filed as inhibitors; hit rate 0.46% among 330,000; Vaccinia virus Venus reporter expression, fluorescence; calls by dose curve; tested in A549 cells; further: nearly all actives have a fitted effect of over 30% in size
# Pf growth 48h = P. falciparum growth inhibition at 48 hours (one generation) | P. falciparum luciferase growth in erythrocytes, 48 h | Potency, µM (titrated, usually from 28.7 µM), for inactives: top-dose activity change, negative = inhibition, hits mostly inhibitors | hit rate 5.9% among 310,000
#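 Read-out is firefly luciferase luminescence from an integrated reporter in P. falciparum, so falling signal marks reduced parasite growth. Infected erythrocytes were at 2% hematocrit and 0.1% parasitemia (final) in Albumax-supplemented RPMI 1640.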
# AMA1 RON2 block = AMA1-RON2 (P. falciparum) interaction inhibition; AlphaScreen AMA1-biotinylated RON2 peptide binding; Potency, µM (series often up to 58.2 µM), for inactives: at the highest dose activity change, negative = inhibition, actives largely listed as inhibitors; hit rate 0.2% among 360,000;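 further: 0% = vehicle wells and -100% = peptide control; nearly all actives have a fitted effect of over 45% in size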
#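 AMA1 (3D7) with his tag at 25 nM final met compounds first, then biotinylated RON2 peptide at 25 nM; detection used donor plus acceptor beads, 10 µg/mL apiece, read by AlphaScreen after 30 min at room temperature.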
# Pf growth 96h = P. falciparum growth inhibition at 96 hours; P. falciparum luciferase reporter growth, 96 h; Potency, µM (titrated, usually from 28.7 µM), for the others: at the top dose activity change, negative = inhibition, hits mostly inhibitors; hit rate 6.9% among 320,000; AID 504834
#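 P. falciparum expressing integrated firefly luciferase grown in erythrocytes (2% hematocrit, 0.05% parasitemia final) with compounds for 96 hours at 37 C, 5% CO2. Growth inhibition read as loss of luminescence after adding luciferase detection reagent.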
# * marks the source's active call; other numbers are inactive results; i = inactive; ? = inconclusive; . = no result shown; [ ] = dose if it differs, or a comment. Unless noted, the call rests on the fitted dose curve; in most records, active means well fitted curve in the direction sought with a large enough effect; inconclusive means small, poorly fitted or top-dose-only effect, or another doubt; inactive means no such curve, though single readings can be large; an effect the other way counts as inactive or inconclusive. Unless noted, on the % scale 0 is the no-effect control and ±100 the full control effect; potency means the concentration at half of the fitted maximal effect.
SMILES,VACV mCherry inh,VACV Venus inh,Pf growth 48h,AMA1 RON2 block,Pf growth 96h
COc1cccc(C2CNC3(CCCC(C)C3)c3[nH]c4ccccc4c32)c1OC (configuration not stated),.,.,.,-21%,9.3µM*
COc1ccc(CCNC(=O)CNC(=O)c2nn(-c3ccc(OC)c(OC)c3)c(=O)c3ccccc23)cc1OC,18%,-1%,9.3µM*,-16%,60%
Cc1cnc(C)c(-c2cc(F)cc3c2OC(CNC(=O)CN2CCCC2)C3)n1 (configuration not stated),-1%,-14%,.,.,.
O=C(N/N=C/c1c[nH]c2ccccc12)C1COc2ccccc2O1 (configuration not stated),-20%,?,-4%,19%[11.6 µM],10µM*
COc1ccc(NC(=O)CSc2ncc(-c3ccc(Cl)cc3)[nH]2)cc1OC,-11%,-8%,.,.,.
C=CCc1cccc(/C=N/NC(=O)C(C)Nc2ccc(C)cc2)c1O (configuration not stated),-29%,?,?,27%,12µM*
COCCNC(=S)N(CCc1c(C)[nH]c2ccc(C)cc12)Cc1cc(OC)c(OC)c(OC)c1,?,?,?,-7%,9.3µM*
COCC(C)NC(=O)Cc1ccc(Cl)cc1 (configuration not stated),-4%,-1%,29%,14%,17%
COCC(=O)N1CCC(Oc2ccc(C(=O)NC3Cc4ccccc4C3)cc2)CC1,-10%,-7%,18%,7%,10µM*
CC(=O)c1ccc(N2CCN(C(=O)C3CCCN(c4ncnc5c4nc4n5CCCCC4)C3)CC2)cc1 (configuration not stated),-10%,-5%,13µM*,11%,?
Cc1ccc(OCCn2cc(C(=O)C3CCCCC3)c3ccccc32)cc1,-13%,-10%,.,.,.
COCCn1c(SCC(=O)Nc2cccc(C)c2)nnc1C(C)C,-10%,-25%,15%,4%,0.17µM*
COCCNC(=O)c1ccc(CN2CCc3ccccc3C2)cc1,i,-1%,2%,15%,?
COc1ccccc1NC(=O)Cn1c(=O)n(Cc2nc(-c3ccccc3)no2)c(=O)c2ccccc21,-7%,-12%,.,.,.
CCc1ccccc1NC(=O)C1CCCN(S(=O)(=O)c2cccc3nsnc23)C1 (configuration not stated),-10%,-6%,.,.,.
CCN(C(=O)CSc1nc(-c2ccccc2)no1)c1cccc(C)c1,2.8µM*,?,.,.,.
COc1ccc(C2=NOC(Cn3nc(C(=O)NCc4ccc(OC(F)(F)F)cc4)cc3-c3ccccc3)C2)cc1 (configuration not stated),-9%,-22%,10µM*,-3%,-20%
COc1ccc(Nc2nc(-c3ccccc3)nc3ccccc23)cc1S(=O)(=O)N1CCOCC1,.,.,?,5%,13µM*
COc1ccc(-c2cc(C(F)(F)F)n3nc(C(=O)Nc4cccc(C(F)(F)F)c4)c(Br)c3n2)cc1,-8%,-3%,.,.,.
COc1ccc(-c2nc3cc(C(C)C)ccc3o2)cc1NC(=O)c1ccccc1[N+](=O)[O-],?,-27%,.,.,.
N#Cc1nc(N2CCCCC2)nc(N2CCCCC2)n1,-12%,-16%,.,.,.
O=C1[C@H]2[C@@H](c3ccc(F)cc3)N3C(=O)N(c4ccc(Br)cc4)C(=O)[C@@]3(Cc3ccc(Cl)cc3)[C@H]2C(=O)N1C1CCCCC1,-16%,-23%,?,0%,3.3µM*
Cc1ccc2nc(NC(=O)c3ccc(NS(=O)(=O)c4cccs4)cc3)sc2c1,-24%,-18%,?,-1%,0.47µM*
CC(C)(C)c1ccc(C(=O)Nc2nnc(C3=COCCO3)o2)cc1,-19%,-17%,15µM*,82%,9.3µM*
COc1ccc(C(=O)N2c3ccccc3C(C)(c3ccc(Cl)cc3)CC2(C)C)cc1 (configuration not stated),-17%,-15%,.,.,.
SMILES,VACV mCherry inh,VACV Venus inh,Pf growth 48h,AMA1 RON2 block,Pf growth 96h
Cc1cc(Cl)ccc1NS(=O)(=O)c1c(C(=O)N2CCC(C)CC2)c(C)n(C)c1C,-17%,-19%,.,.,.
CCCCCCC[n+]1ccc(/C=C/c2c(C)[nH]c3ccccc23)c2ccccc21,i,i,.,.,.
COC(=O)c1ccccc1-c1cc(C)cc2c1OC(CNC(=O)c1cnc(C)cn1)C2 (configuration not stated),3%,14%,.,.,.
COC(=O)c1cccc(NC(=O)c2ccccc2)c1,.,.,38%,1%,39%
O=C(O)c1ccc(C[n+]2c(-c3ccccc3)csc2Nc2ccccc2)cc1,-8%,4%,14%,-7%,19%
COc1cc(CN2CC(=O)N(c3ccccc3Cl)C2=S)cc(OC)c1OC,i,-13%,5.9µM*,-11%,-4%
Cc1cc2cc(CN(CC3CCCO3)C(=S)Nc3ccccc3)c(=O)[nH]c2cc1C (configuration not stated),-22%,?,12µM*,-18%,9%
CCc1nc(NCc2cccs2)c2nnn(Cc3ccccc3)c2n1,-7%,-16%,.,-1%,.
COc1ccc(/C=C/c2c([N+](=O)[O-])c(=O)n(C)c(=O)n2C)c(OC)c1,-15%,-13%,?,0%,2%
CN(C)c1cc[n+](Cc2c(Cl)cccc2Cl)cc1,.,.,4.7µM*,2%,0.37µM*
CN(C)CCCN(C(=O)CCc1ccccc1)c1nc2ccc(Cl)cc2s1,?,-26%,?,?,10µM*
CCOC(=O)[C@H]1[C@H]2COc3ccc(Cl)cc3[C@@H]2N2C(=O)CN(Cc3ccc(OC)cc3)C(=O)[C@@]12C,i,-4%,7.4µM*,-11%,6.6µM*
COc1cc(OC)cc(-c2nnc(SCC(=O)N(Cc3ccccc3)C(C)(C)C)o2)c1,?,-28%,?,0%,333%
O=C(CSc1nnc(NC(=O)NC2CCCCC2)s1)Nc1ccccc1F,-5%[7.34 µM],-5%[7.34 µM],.,.,.
CCOC(=O)N1CCc2c(sc(NC(=O)CCS(=O)(=O)c3ccccc3)c2C(N)=O)C1,.,.,?,9%,15µM*
Cn1c2c(c3cnc4cc(Cl)ccc4c31)CN(Cc1ccc(Cl)cc1)CC2,29%,-4%,.,.,.
COC(=O)[C@@]1(Cc2ccc(F)cc2)[C@H]2c3cc(C(=O)N(C)C)[nH]c3C[C@H]2CN1C(=O)c1ccccc1,9%,-21%,13µM*,-1%,13µM*
O=C(Nc1nnc(C2=COCCO2)o1)c1cccc(F)c1,-25%,-4%,?,66%,15µM*
CCc1cccc(NC(=O)CSc2nc3c(c(=O)[nH]2)CCCC3)c1,.,.,-9%,.,8.3µM*
CCc1ccccc1Nc1nn2c(=O)c3ccc(C(=O)NCc4ccccc4Cl)cc3nc2s1,-16%,-17%,.,.,.
CCCN(Cc1cc2ccc(C)cc2[nH]c1=O)C(=O)c1cccnc1,-8%,-9%,?,-3%,.
C=CCn1c(SC(C)C(=O)NCCC2=CCCCC2)nc2ccccc2c1=O (configuration not stated),.,-2%,.,5%,13µM*
Cc1ccccc1Cn1c(=N)n(CC(O)c2ccco2)c2ccccc21 (configuration not stated),?,-22%,9.3µM*,?,?
COCCN=c1scc(-c2ccc3c(c2)NC(=O)CO3)n1/N=C(\C)c1ccc(O)cc1,-12%,9%,10µM*,4%,?
CN=Cc1nc(-c2ccccc2)oc1O,.,-11%,157%,-5%,193%
Cc1ccc(NC(=S)N(CCCN2CCOCC2)Cc2cccs2)c(C)c1,-27%,-12%,?,-18%,9.3µM*
CCOC(=O)c1cnc2ccccc2c1Nc1ccc(C(=O)O)cc1,i,-10%,?,-27%,?
